High-throughput results from PubChem.
D1 antag – Antagonist of Human D 1 Dopamine Receptor: qHTS | D(1A) dopamine receptor (Homo sapiens), P21728 | HEK293 TREx D1 cells, calcium flux, dopamine EC80; hits give low values | activity change, negative = inhibition, % at 10 µM | 3.2% of 360,000 active | AID 504652, 2011; in the data active = activity change below about -30%; note: % is set by controls: 0 for no effect and ±100 for the full control effect
Target sequence (P21728 whole entry, looked up): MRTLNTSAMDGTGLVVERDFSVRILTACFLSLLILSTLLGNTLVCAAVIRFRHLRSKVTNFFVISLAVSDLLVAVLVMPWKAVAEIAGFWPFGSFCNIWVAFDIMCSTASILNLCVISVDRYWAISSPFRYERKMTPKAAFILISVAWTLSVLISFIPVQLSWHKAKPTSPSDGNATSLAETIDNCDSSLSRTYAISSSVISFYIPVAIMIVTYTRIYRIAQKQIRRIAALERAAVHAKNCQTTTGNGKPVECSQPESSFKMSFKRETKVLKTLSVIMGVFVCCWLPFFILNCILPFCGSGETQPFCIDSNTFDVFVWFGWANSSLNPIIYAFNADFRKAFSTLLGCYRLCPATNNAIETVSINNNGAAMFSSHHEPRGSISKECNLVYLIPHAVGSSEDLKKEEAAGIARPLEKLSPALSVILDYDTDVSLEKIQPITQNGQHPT
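Using tetracycline-induced force-coupled D1 Hek293 cells and a calcium dye, signals were followed for 180 s after compound, then for 180 s after EC80 dopamine, to detect inhibitors.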
D1 potentiator – Potentiators of Human D1 Dopamine Receptor: qHTS. 0.036% of 360,000 active. potentiation, % at 10 µM. HEK293 TREx D1 cells, calcium flux, dopamine EC20 potentiation. D(1A) dopamine receptor (Homo sapiens), P21728; in the data active = potentiation above about 30%; note: 0% is about no effect
D3 ag – qHTS of D3 Dopamine Receptor Agonist: qHTS; D(3) dopamine receptor (Homo sapiens), P35462; D3R DiscoveRx beta-arrestin cells, luminescence, 90 min; max activation, %; 0.58% of 410,000 active; in the data active = max activation above about 30%; note: 0% is about no effect
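Agonist mode: compounds and dopamine controls were applied to plated cells for 90 min at 37 degrees C after an overnight attachment at 1500 cells/well. Luminescent read-out followed 30 - 60 minutes at room temperature with DiscoveRx detection reagent.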
D1 ag – Allosteric Agonists of the Human D1 Dopamine Receptor: qHTS; activation, % at 2 µM; D(1A) dopamine receptor (Homo sapiens), P21728; 1% of 360,000 active; HEK293 T-REx D1 cells, calcium flux, agonist mode; in the data active = activation above about 30%; note: 0% is about no effect
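Tetracycline-induced HEK293 TREx D1 cells, force-coupled to calcium signalling, were dye-loaded with a no-wash calcium kit. Compound was pin-added after a 10 s baseline. Fluorescence was read kinetically at 1 cycle/s for 180 s, with calcium rises flagged as agonism.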
DRD3 antagonist – qHTS of D3 Dopamine Receptor Antagonist: qHTS; D3R cells, DiscoveRx beta-arrestin luminescence, antagonist mode; hits give low values; max response, negative = inhibition, %; 2.5% of 360,000 active; AID 652054, 2013; in the data active = max response below about -50%; inconclusive = no clear call, values can overlap the other calls; note: % is set by controls: 0 for no effect and ±100 for the full control effect
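Cells expressing the human receptor were seeded at 1500 cells/well, incubated overnight at 37 degrees C in 5% CO2, then exposed to library compounds with dopamine controls for 90 minutes at 37 degrees C before luminescent detection.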
* = called active by the depositor; ! = not active in a repeat. Shown are actives, neighbours in structure and some others; about 6% of the full set was active somewhere.

For C=CCn1c(O)c(C(C)=NCCN2CCCCC2)c(=O)[nH]c1=O the results were D1 antag -7, D1 potentiator 0, D3 ag -6, D1 ag 4 and DRD3 antagonist -65*.
Screening COc1ccc(OC)c([C@@H](O)[C@H](C)N)c1 returned D3 ag -8.
For COC(=O)C1=C(c2cc3ccccc3s2)C[C@@H]2CC[C@H]1N2C(=O)N1CCCCC1 the results were D3 ag -21 and DRD3 antagonist -54*.
For CC(c1ccc(F)cc1)n1cc(C(=O)NCc2ccc3c(c2)OCO3)nn1 (stereo not drawn) the results were D1 antag -1, D1 potentiator 1, D3 ag -1, D1 ag 31* and DRD3 antagonist -12.
`COc1cc(CC(C)N)cc2c1OCO2` (stereo not drawn) gave D3 ag -7.
`Cc1ccsc1C(=O)C1CCCN(Cc2ccn[nH]2)C1` (stereo not drawn) gave D1 antag -3, D1 potentiator -2, D3 ag -22, D1 ag 2 and DRD3 antagonist -62*.
C[C@H]1CC[C@@H]2[C@@H](C)[C@H]3[C@H](C[C@H]4[C@@H]5CC=C6C[C@@H](O[C@@H]7O[C@H](CO)[C@H](O)[C@H](O[C@@H]8O[C@H](CO)[C@@H](O)[C@H](O)[C@H]8O)[C@H]7O[C@@H]7O[C@@H](C)[C@H](O)[C@@H](O)[C@H]7O)CC[C@]6(C)[C@H]5CC[C@]34C)N2C1 was read as D1 antag -10, D1 potentiator 3, D3 ag 21, D1 ag 96* and DRD3 antagonist -20.
For Cc1ccsc1C(=O)C1CCCN(Cc2cc(C(C)C)n[nH]2)C1 (stereo not drawn) the results were D1 antag 4, D1 potentiator -3, D3 ag -26, D1 ag 3 and DRD3 antagonist -81*.
`CCN(CC)c1ccc(/C=N/c2sc3c(c2C#N)C2CCN3CC2)c(O)c1` gave D1 antag 4, D1 potentiator -2, D3 ag -3, D1 ag 247* and DRD3 antagonist -3.
CN[C@@H](C)Cc1ccccc1 was read as D3 ag 1.
`CCN(CCO)CCn1c(Cc2ccccc2)nc2c1c(=O)n(C)c(=O)n2C` gave D3 ag 2.
For COC(=O)C1=C(c2cc3ccccc3o2)C[C@@H]2CC[C@H]1N2C(=O)NCCNC(C)=O the results were D3 ag 41* and DRD3 antagonist 8.
C[C@@H]1[C@H]2Cc3ccc(O)cc3[C@]1(C)CCN2C was read as D3 ag -15.
For O=S(=O)(NC1CCCCC1)OCC(Cl)(Cl)Cl the results were D1 antag -34*, D1 potentiator -3, D3 ag -8, D1 ag 1 and DRD3 antagonist -10.
For O=C(Nc1ccccc1-c1ccc(Cl)cc1)c1cccnc1Cl the results were D3 ag -26.
C[C@@H]1CC2C3CC=C4C[C@@H](O)CC[C@]4(C)C3CC[C@]2(C)[C@H]1O (stereo partly drawn) was read as D3 ag 5 and DRD3 antagonist 8.
For O=C1NC(=O)N(c2ccc3c(c2)OCO3)C(=O)/C1=C/c1cccs1 the results were D1 antag 18, D1 potentiator -2, D3 ag -3, D1 ag -1 and DRD3 antagonist -2.
For COC(=O)C1=C(c2cc3ccccc3s2)C[C@@H]2CC[C@H]1N2C(=O)NCc1ccc(F)cc1 the results were D3 ag -36 and DRD3 antagonist -56*.
Screening CCN1CC=C(c2c[nH]c3ccccc23)CC1 returned D1 antag -16, D1 potentiator -12, D3 ag -13, D1 ag 4 and DRD3 antagonist -71*.
COC(=O)C1=C(c2cc3ccccc3o2)C[C@@H]2CC[C@H]1N2C(=O)NCc1ccccc1 was read as D3 ag 6 and DRD3 antagonist -50*.
For Cc1cc(Br)c(NC(=O)CN2CC=C(c3ccccc3)CC2)c(Br)c1 the results were D1 antag -13, D1 potentiator -1, D3 ag 1, D1 ag 4 and DRD3 antagonist 4.
Screening CN1CCN(c2nccc3c2ncn3C)CC1 returned D1 antag 0, D1 potentiator 5, D3 ag 0, D1 ag 3 and DRD3 antagonist -64*.
For O=[N+]([O-])c1cccc(CN2CCN(Cc3ccc(Cl)cc3)CC2)c1 the results were D1 antag -4, D1 potentiator -4, D3 ag -12, D1 ag -4 and DRD3 antagonist -79*.
Screening CC(=O)c1cccc(OCC(O)CN2CC=C(c3ccccc3)CC2)c1 (stereo not drawn) returned D1 antag 9, D1 potentiator -3, D3 ag 73*, D1 ag 0 and DRD3 antagonist 9.
For CC[C@@H]1C(=O)OC[C@@H]1Cc1cncn1C the results were D1 antag 26, D1 potentiator -2, D3 ag 0, D1 ag -1 and DRD3 antagonist -19.
Screening Cc1nnc2n1-c1ccc(Cl)cc1C(c1ccccc1Cl)=NC2 returned D3 ag 5.
Screening O=C1NCN(c2ccccc2)C12CCN(CC1COc3ccccc3O1)CC2 (stereo not drawn) returned D3 ag -24.
`COc1ccc(CCNCc2cc(OC)cc(OC)c2)cc1` gave D3 ag 0 and DRD3 antagonist 3.
CC[C@@H]1C(=O)OC[C@@H]1Cc1cncn1C was read as D1 antag -71*!, D1 potentiator 4, D3 ag 11, D1 ag 3 and DRD3 antagonist 0.
Screening COC(=O)C1=C(C(=O)OC)SC2(S1)C(C(=O)OC)=C(C(=O)OC)Sc1c2ssc1=O returned D3 ag -10 and DRD3 antagonist -96*.
For O=[N+]([O-])c1ccc(O)c([N+](=O)[O-])c1 the results were D3 ag 14 and DRD3 antagonist -7.
Cc1ccc(N2C(=O)NC(=O)/C(=C\C=C\c3ccco3)C2=O)cc1 was read as D1 antag 13, D1 potentiator -1, D3 ag -4, D1 ag 5 and DRD3 antagonist -16.
